The source of these data is PubChem BioAssay (NCATS).

A short description of assay [1]: qHTS Assay for Identifying Gametocytocidal Compounds (AID 743244; active = well fitted curve in the direction sought with a large enough effect; an effect the other way counts as inactive or inconclusive;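 also: % is scaled to controls: 0 for no effect and ±100 for the full control effect; actives lower the fluorescent signal which means gametocytes are killed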). Conditions: P. falciparum 3D7 stage III-V gametocytes, alamarBlue, 72 h; max response: stronger effect = lower value. A digest of the protocol:
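In this qHTS viability screen, late-stage 3D7 gametocytes are incubated with compound for 72 h, then with alamarBlue for 24 h; reduced resorufin fluorescence marks killing.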

Assay [2] can be described thus: qHTS profiling for inhibitors of Plasmodium falciparum (3D7) proliferation (AID 743322).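 Also: infected erythrocytes exposed to compound for 72 h before lysis; 100% = DMSO vehicle wells and 0% = 0.29 µM artemisinin.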 Conditions: P. falciparum 3D7 proliferation; at 28.7 µM (top of the series) unless noted. A digest of the protocol:
(§1)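 Erythrocytes infected with P. falciparum (0.3% parasitemia, 2.5% hematocrit) incubated with compounds 72 h at 37 C, 5% CO2. Lysis with saponin/Triton buffer containing SYBR Green I, overnight at room temperature in the dark; DNA fluorescence (485/535 nm) normalised to 0.29 uM artemisinin and DMSO.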
A general note: Quantitative high-throughput screening tests each substance at several concentrations.

The nature of assay [3]: qHTS profiling for inhibitors of Plasmodium falciparum (DD2) proliferation (AID 743323). Conditions: lower = more inhibition; at 28.7 µM (top of the series) unless noted. A digest of the protocol: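 Parasite proliferation measured via DNA-dye fluorescence, as uninfected erythrocytes lack DNA. Cultures at 0.3% parasitemia and 2.5% hematocrit incubated 72 h with compound; signal scaled between vehicle and 0.29 uM artemisinin wells.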

Assay [4] is described as follows: qHTS profiling for inhibitors of Plasmodium falciparum (HB3) proliferation (AID 743324; active = well fitted curve in the direction sought with a large enough effect; an effect the other way counts as inactive or inconclusive;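 also: 100% = DMSO vehicle wells and 0% = artemisinin-treated control wells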). Conditions: Plasmodium falciparum HB3 blood-stage proliferation; at 28.7 µM (top of the series) unless noted. A digest of the protocol: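 P. falciparum HB3 grown in erythrocytes (0.3% parasitemia, 2.5% hematocrit final) with compound for 72 h at 37 C, 5% CO2. Parasite DNA detected by SYBR Green after saponin/triton lysis overnight; normalized to 0.29 uM artemisinin and DMSO.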

Assay [5] is described as follows: qHTS profiling of the MIPE4 collection as inhibitors of Plasmodium falciparum (3D7) proliferation (AID 743344). Conditions: P. falciparum 3D7 in erythrocytes, SYBR Green DNA fluorescence, 72 h; at 28.5 µM (top of the series) unless noted. A digest of the protocol:
as §1

A short description of assay [6]: qHTS profiling of the MIPE4 collection as inhibitors of Plasmodium falciparum (DD2) proliferation (AID 743345). Conditions: P. falciparum Dd2 in erythrocytes, SYBR Green DNA, 72 h; at 28.5 µM (top of the series) unless noted. A digest of the protocol: as §1
Assay [7] can be described thus: qHTS profiling of the MIPE4 collection as inhibitors of Plasmodium falciparum (DD2) proliferation (Rep 2) (AID 743346). Conditions: P. falciparum Dd2 in erythrocytes, SYBR Green DNA, 72 h; at 28.5 µM (top of the series) unless noted. A digest of the protocol: as §1
The nature of assay [8]: qHTS profiling of the MIPE4 collection as inhibitors of Plasmodium falciparum (HB3) proliferation (AID 743347).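 Also: plate controls were DMSO vehicle wells for no effect and artemisinin wells for full effect.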 Conditions: P. falciparum HB3 in erythrocytes, SYBR Green DNA, 72 h; at 28.5 µM (top of the series) unless noted. The procedure, abridged:
as §1

Assay [9] in a line: High-throughput drug toxicity screening in the BPDCN cell line Gen2.2 (AID 1224824).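 Also: cells exposed to compounds for 48 h before reading.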 Conditions: Gen2.2 BPDCN cells; at 45.8 µM (top of the series) unless noted. The procedure, abridged: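 Gen2.2, 500 cells/well, phenol red-free RPMI/10% FBS/Pen-Strep; 48 h cpd, 37 °C/5% CO2; CTG lum, 15 min RT. Norm: DMSO = 100%, bortezomib 9.2 uM final = 0%.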
A short description of assay [10]: High-throughput drug toxicity screening in the BPDCN cell line Cal-1 (AID 1224825). Conditions: Cal-1 BPDCN cell viability, qHTS; at 45.8 µM (top of the series) unless noted. A digest of the protocol: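 500 Cal-1 cells/well, RPMI + glutamine + 10% FBS (phenol red-free); cpd added by pin tool; 48 h, 37C, 5% CO2; CTG 15 min RT, lumi read. Normalised: DMSO 100%, bortezomib 9.2 uM 0%.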

Assay [11] in a line: qHTS assay for measurement of the activity of small molecule inhibitors on Zika virus induced Caspase-3 activity in human iPSC derived neural progenitor cells (hNPCs) (AID 1224857; active = well fitted curve in the direction sought with a large enough effect; an effect the other way counts as inactive or inconclusive; also: nearly all actives have a fitted effect of over 65% in size; also: potency is read from the fitted curve at half-maximal effect). A digest of the protocol: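 In medium with heparin 2 ug/ml and cyclopamine 2 uM, hNPCs (350 cells/well) received compound for one hour and then Zika virus at 2 FFU/cell; caspase activity was measured by Caspase-Glo 3/7 luminescence 6 h post-infection.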

Assay [12] can be described thus: qHTS assay for measurement of the activity of small molecule inhibitors on Zika virus induced Caspase-3 activity in human astrocytoma cells (AID 1224859; active = well fitted curve in the direction sought with a large enough effect; an effect the other way counts as inactive or inconclusive; also: potency is read from the fitted curve at half-maximal effect). The procedure, abridged: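 A cell-based luminescent caspase-3/7 assay used SNB-19 cells infected with ZIKV (2 FFU/cell) for 6 h following 1 h compound pretreatment.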
Assay [13] can be described thus: qHTS Screen of the MIPE 4.0 Collection Against Ewings Sarcoma (RDES) (AID 1259252; active = well fitted curve in the direction sought with a large enough effect; an effect the other way counts as inactive or inconclusive; also: nearly all actives have a fitted effect of over 35% in size; also: potency is read from the fitted curve at half-maximal effect). The procedure, abridged: (§2)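 CellTiter-Glo luminescence after 48 h compound exposure (titration) gave viability; percent activity used DMSO-treated cells as no inhibition and medium-only wells as full inhibition. Cells grown in RPMI/5% FBS, dosed 4 h post-seeding.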
Assay [14] is described as follows: qHTS Screen of the MIPE 4.0 Collection Against Ewings Sarcoma (TC71) (AID 1259253; active = well fitted curve in the direction sought with a large enough effect; an effect the other way counts as inactive or inconclusive; also: nearly all actives have a fitted effect of over 40% in size; also: potency is read from the fitted curve at half-maximal effect). The procedure, abridged:
as §2

The nature of assay [15]: qHTS Screen of the MIPE 4.0 Collection Against Ewings Sarcoma (EW8) (AID 1259255; active = well fitted curve in the direction sought with a large enough effect; an effect the other way counts as inactive or inconclusive; also: nearly all actives have a fitted effect of over 35% in size; also: potency is read from the fitted curve at half-maximal effect;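 as to viability: 100% = DMSO-treated cells and 0% = medium-only wells without cells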). A digest of the protocol:
as §2

Results filed as inconclusive are left out. Calls of active or inactive are those of the source. Unless noted, no rule for the calls is given here.

Take `O=C1CCCC2=C1C(c1[nH]ncc1Cl)N=C(Nc1nc3ccccc3o1)N2` (configuration not stated): the max response in [1] was 6.89% (inactive). The remaining parasite growth % (stronger effect = lower value) in assay [2] came to 115%. The activity, percent of control in assay [3] amounted to 105%. The remaining proliferation (% of control), lower = more inhibition in assay [4] stood at 114%. In assay [5], this compound returned a parasite growth, % of DMSO control of 20.6%. The parasite growth remaining, % of DMSO control (lower = more inhibition) in assay [6] came to 10.9%. Further, the parasite growth, % of control (lower = inhibition) in [7] came out at 8.08%. In assay [8], the growth, % of control was determined as 55.2%. Also, in [9], the cell viability, % of control (lower = more cytotoxic) was determined as 73.8%. Besides, the viability (% of control) in assay [10] is 82.3%. The Potency entry in assay [11], in assay [12] and in [13] was “inactive” throughout. Besides, in assay [14], the Potency is 10.5 µM (active).

For the compound `O=S(=O)(N=Cc1c(O)ccc2ccccc12)c1cccs1`, the max response in [1] is -5.04% (inactive). Moreover, in assay [2], the remaining parasite growth % (stronger effect = lower value) amounted to 85.7%. Moreover, the activity, percent of control in assay [3] was 92.2%. The remaining proliferation (% of control), lower = more inhibition in [4] stood at 82.6%. The parasite growth, % of DMSO control in assay [5] was found to be 75.2%. In addition, the parasite growth, % of control (lower = inhibition) in assay [7] came out at 63.3%. In assay [8], this compound had a growth, % of control of 63.2%. In addition, the cell viability, % of control (lower = more cytotoxic) in assay [9] turned out to be 98%. For the same compound, the viability (% of control) in assay [10] was found to be 45.4%. Moreover, the Potency result in assay [11] and in [12] was “inactive” throughout. Also, the Potency is 0.105 µM (active) in [13], 1.66 µM (active) in assay [14] and 7.43 µM (active) in assay [15].

In the case of `COc1cc2c(cc1OC)CN(CCc1ccc(NC(=O)c3cccc4c(=O)c5cccc(OC)c5[nH]c34)cc1)CC2`, the remaining parasite growth % (stronger effect = lower value) in assay [2] is -0.733%. Besides, the activity, percent of control in [3] was 0.466%. Also, in [4], the remaining proliferation (% of control), lower = more inhibition was -0.901%. Besides, the parasite growth, % of DMSO control in assay [5] came out at 5.92%. Further, in assay [6], the parasite growth remaining, % of DMSO control (lower = more inhibition) was found to be 7.47%. Moreover, the parasite growth, % of control (lower = inhibition) in [7] was determined as 10%. The growth, % of control in assay [8] stood at 4.23%. Moreover, the cell viability, % of control (lower = more cytotoxic) in assay [9] amounted to 238%. Further, in [10], the viability (% of control) was determined as 104%. The Potency result in assay [11] and in [12] was “inactive” each time. Also, the Potency in assay [13] was 10.5 µM (active); in assay [14] it was 20.9 µM (active).

Turning to `CC(=O)NC(C)c1ccc(Oc2ccc(OC(C)C)cc2)cc1` (configuration not stated), the max response in assay [1] was -4.97% (inactive). In addition, the remaining parasite growth % (stronger effect = lower value) in assay [2] came out at 69.9%. Also, the activity, percent of control in [3] was found to be 93.5%. Besides, the remaining proliferation (% of control), lower = more inhibition in assay [4] worked out at 95.2%. Also, the parasite growth, % of DMSO control in assay [5] was 23.1%. Further, the parasite growth remaining, % of DMSO control (lower = more inhibition) in assay [6] is 10.5%. Besides, the parasite growth, % of control (lower = inhibition) in assay [7] was determined as 8.63%. The compound further displayed a growth, % of control in assay [8] of 20.1%. Further, in assay [9], the cell viability, % of control (lower = more cytotoxic) is 281%. Also, the viability (% of control) in assay [10] was 98.5%. Also, the Potency entry in assay [11], in assay [12] and in [13] was “inactive” each time. Further, the Potency was 8.33 µM (active) in assay [14] and 6.62 µM (active) in assay [15].

Take `O=C(O)[C@@H](c1ccc(OCc2ccc3ccccc3n2)cc1)C1CCCC1`: the max response in [1] is 46.8% (inactive). Further, the remaining parasite growth % (stronger effect = lower value) in assay [2] was found to be 114%. The activity, percent of control in [3] turned out to be 96.9%. For the same compound, the remaining proliferation (% of control), lower = more inhibition in [4] was determined as 106%. In assay [5], this compound had a parasite growth, % of DMSO control of 90.1%. Besides, the parasite growth remaining, % of DMSO control (lower = more inhibition) in [6] was determined as 102%. The parasite growth, % of control (lower = inhibition) in [7] was determined as 130%. For the same compound, the cell viability, % of control (lower = more cytotoxic) in assay [9] is 125%. The viability (% of control) in [10] was 73.2%. Besides, the Potency in assay [11] was 16.6 µM (active); in [12], 13.2 µM (active). Besides, the Potency entry in [13], in assay [14] and in assay [15] was “inactive” throughout.

For `C[C@]12CC[C@H](O)CC1=CC[C@@H]1[C@H]2CC[C@]2(C)C(c3cccnc3)=CC[C@H]12`, the max response in assay [1] was -8.9% (inactive). Further, the remaining parasite growth % (stronger effect = lower value) in assay [2] is -0.476%. For the same compound, the activity, percent of control in [3] was found to be 1.24%. Also, the remaining proliferation (% of control), lower = more inhibition in [4] stood at 24.9%. Moreover, the parasite growth, % of DMSO control in [5] is 7.02% [at 9.64 µM]. The parasite growth, % of control (lower = inhibition) in [7] was 24.8% [at 9.64 µM]. This compound had a growth, % of control in assay [8] of 9.4% [at 9.64 µM]. The cell viability, % of control (lower = more cytotoxic) in assay [9] came out at 60.5% [at 23.2 µM]. In assay [10], the viability (% of control) turned out to be 98.4% [at 23.2 µM]. Also, the Potency entry in [11], in assay [12], in [13], in assay [14] and in assay [15] was “inactive” in each case.

Consider `CC1(C)SCCN(S(=O)(=O)c2ccc(OCC#CCO)cc2)[C@@H]1C(=O)NO`, for which the max response in [1] is 1.92% (inactive). Moreover, the remaining parasite growth % (stronger effect = lower value) in [2] was determined as 107%. In addition, the activity, percent of control in assay [3] amounted to 104%. In [4], the remaining proliferation (% of control), lower = more inhibition amounted to 81.4%. This compound came in with a parasite growth, % of DMSO control in assay [5] of 65.2%. Moreover, in assay [6], the parasite growth remaining, % of DMSO control (lower = more inhibition) is 66%. In [7], the parasite growth, % of control (lower = inhibition) came out at 70%. In addition, the cell viability, % of control (lower = more cytotoxic) in [9] is 80%. Also, the viability (% of control) in [10] is 102%. For the same compound, the Potency result in assay [11], in assay [12], in [13] and in assay [15] was “inactive” each time. In assay [14], the Potency was 13.2 µM (active).

In the case of `Cc1csc(NC(=O)c2sc3nc4c(c(C(F)(F)F)c3c2N)CCC4)n1`, the max response in assay [1] was 13.6% (inactive). Moreover, the remaining parasite growth % (stronger effect = lower value) in [2] was 100%. In addition, the activity, percent of control in assay [3] came to 101%. The remaining proliferation (% of control), lower = more inhibition in assay [4] stood at 87.9%. In addition, in assay [5], the parasite growth, % of DMSO control came out at 44.6%. In addition, the parasite growth remaining, % of DMSO control (lower = more inhibition) in assay [6] was 90.9%. The parasite growth, % of control (lower = inhibition) in [7] amounted to 62.4%. The cell viability, % of control (lower = more cytotoxic) in [9] stood at 36.4%. In addition, the viability (% of control) in assay [10] came to 93.3%. Besides, the Potency was 23.5 µM (active) in assay [11], 1.48 µM (active) in [13], 4.18 µM (active) in [14] and 13.2 µM (active) in assay [15]. For the same compound, in assay [12], the Potency result was “inactive”.
